An excerpt weighted towards active compounds, which were near 3.5% of everything screened.
MITF inh: blocks human microphthalmia-associated transcription factor; AID 1259374; inhibition, % at 2.6 µM; actives 0.91% (n = 650,000); AlphaScreen MITF homodimerization, bead proximity signal; in the data active = inhibition above about 50%;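 also: 0% = vehicle wells with protein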
TEAD-YAP block: TEAD-YAP interaction inhibition; HEK-TIYL cells, TEAD-Gal4/YAP UAS-luciferase luminescence; inhibition, % at 9.12 µM; actives 1.4% (n = 640,000); AID 1259422; in the data active = inhibition above about 32%;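 also: 0% = median of test compound wells and 100% = reference inhibitor wells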
FBW7 act: human FBW7 E3 ligase activation, primary screen | Q969H0 | AlphaScreen FBW7–phospho-cyclin E peptide binding, activator screen | normalized activity (activation), % at 26.1 µM | actives 0.13% (n = 650,000) | AID 1259310; in the data active = normalized activity above about 1.9%;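 also: purified mutant Fbw7 with reduced substrate affinity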
GPR151 activ: activates the human receptor GPR151 | Q8TDV0 | PathHunter beta-arrestin GPR151 cells, luminescence | activation, % at 11.2 µM | actives 1% (n = 650,000); in the data active = activation above about 4.9%;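 also: 0% = median of compound wells and 100% = cells with positive control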
Target sequence (Q8TDV0 whole entry, looked up): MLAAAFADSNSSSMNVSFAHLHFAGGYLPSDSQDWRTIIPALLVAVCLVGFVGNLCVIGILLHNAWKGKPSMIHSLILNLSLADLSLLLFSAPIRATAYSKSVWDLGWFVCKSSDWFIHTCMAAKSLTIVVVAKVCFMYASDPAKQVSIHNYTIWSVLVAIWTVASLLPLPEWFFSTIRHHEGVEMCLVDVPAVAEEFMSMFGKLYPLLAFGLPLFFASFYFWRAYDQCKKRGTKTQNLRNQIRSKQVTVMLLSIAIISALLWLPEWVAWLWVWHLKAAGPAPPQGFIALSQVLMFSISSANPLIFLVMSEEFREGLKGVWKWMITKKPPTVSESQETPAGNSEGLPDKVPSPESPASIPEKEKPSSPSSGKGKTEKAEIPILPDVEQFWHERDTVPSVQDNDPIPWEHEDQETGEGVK
GPR151 conf act: human GPR151 activation, confirmation screen. AID 1508609. shares compounds with GPR151 activ. GPR151 PathHunter beta-arrestin cells, luminescence, 90 min; % of EA-reagent control over plate median. activation, % at 11.2 µM. 6,700 tested, under 10 active;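 active = mean percent activation across replicates above the confirmation screen cutoff of 4.91%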
GPR119 counter: counter-screen for GPR151 activators: effect on human GPR119; AID 1508611; actives 0.3% (n = 6,700); GPR119 PathHunter beta-arrestin cells, luminescence, 90 min; 0 = compound-well median, 100 = enzyme-acceptor control; activation, % at 11.2 µM; shares compounds with GPR151 activ;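 active = mean percent activation in the counterscreen above 29.09%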;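 also: counterscreen on off-target GPR119 to flag nonselective hits from the GPR151 activator screen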
Numbers without * were called inactive; . = no result given; ! = not active in a repeat.

SMILES	MITF inh	TEAD-YAP block	FBW7 act	GPR151 activ	GPR151 conf act	GPR119 counter
COc1cc(OC)cc(C(=O)Nc2sc3c(c2C#N)CCN(C(C)=O)C3)c1	9	61*	0	7.3*	1	4
Cc1nc2c(C(=O)NCc3ccc(F)cc3)c[nH]n2c(=O)c1Cl	2	-3	0	9.6*	0	5
COCCCNc1nc2nonc2nc1N1CCN(CCOc2ccccc2)CC1	1	8	0	7.2*	1	-1
O=C(Nc1ccc(F)c([N+](=O)[O-])c1)c1ccc(-c2cccc(Cl)c2)o1	19	20	0	-1	.	.
COc1cccc(-c2ccc(=O)n(CC(=O)Nc3ccc(Cl)c(C(F)(F)F)c3)n2)c1	-7	-2	0	18*	1	-1
COc1cc([N+](=O)[O-])ccc1NC(=S)N1CCN(c2ccc(C(C)=O)cc2)CC1	-6	0	0	7.3*	0	-7
Cn1ccnc1SCCNC(=O)CC1C(=O)NCCN1CC1CCCCC1 (stereo not drawn)	15	10	0	7.6*	0	6
COc1ccc(C(=O)NC2CC2)cc1OC1CCN(Cc2ccc(F)cc2F)CC1	-10	-22	0	5.6*	0	0
O=Cc1ccc(-c2nccnc2NS(=O)(=O)c2cccc(Cl)c2)cc1	8	9	0	5.0*	0	-6
COc1ccccc1-c1cnc2ccc(NCc3ccc(S(N)(=O)=O)cc3)nn12	-11	3	0	9.4*	0	9
O=C(COc1ccc(C(=O)NC2CCCCC2)cc1)NCc1ccccc1	2	-5	0	1	.	.
Cc1cc(C)c(C#N)c(SC/C=C/CSc2nc(C)cc(C)c2C#N)n1	-19	-8	0	-1	.	.
CCC(C)CC(=O)Nc1nc2c(s1)C(=O)CC(C(=O)N(C)C(C)C)C2 (stereo not drawn)	-1	-7	0	7.1*	0	1
COCCNS(=O)(=O)c1ccc(Cl)c(C(F)(F)F)c1	3	5	0	8.8*	1	7
CCOc1ccccc1NC(=O)c1c(NC(=O)c2ccccc2C)sc2c1CCCCC2	16	0	0	-2	.	.
COc1ccc(-c2noc(-c3ccccc3C(=O)N3CCOCC3)n2)cc1OC	-8	-1	0	-1	.	.
CN1CCc2c(sc(NC(=O)c3ccc(S(=O)(=O)N(C)c4ccccc4)cc3)c2C(N)=O)C1	17	3	0	1	.	.
COc1cccc(/C=N/NC(=O)c2ccc(Cl)c(Cl)c2)c1O	7	9	0	-1	.	.
COc1ccc(OCC(O)CN2CCCCCC2)cc1 (stereo not drawn)	49	-8	1	0	.	.
COc1ccc(OC)c(S(=O)(=O)Nc2cc3c(C(C)=O)c(C)oc3c3ccccc23)c1	-6	-3	0	5.7*	0	-6
Cc1ccc(-n2ncc3c(SCC(=O)NC(C)(C)C)ncnc32)c(C)c1	-6	4	0	7.2*	0	-4
COc1ccc(N2CCN(c3ncnc4c3cnn4C)CC2)cc1	0	-4	0	0	.	.
C(=C\c1nn2c(-c3ccncc3)nnc2s1)/c1ccccc1	13	-6	0	0	.	.
OCCOc1ccc(CN2CCN(Cc3ccc(F)c(F)c3)C(CCO)C2)cc1 (stereo not drawn)	15	8	0	6.8*	-1	-14
COc1ccc(C(=O)N/N=C/c2ccco2)cc1	21	-32	0	6.9*	0	-7
SMILES	MITF inh	TEAD-YAP block	FBW7 act	GPR151 activ	GPR151 conf act	GPR119 counter
O=c1c2cnn(-c3ccccc3)c2ncn1C/C=C/c1ccccc1	3	1	0	8.3*	0	2
COc1ccccc1CN1CCN(S(C)(=O)=O)CC1	-4	3	1	1	.	.
COc1ccc(-c2nc(Nc3ccc(N4CCOCC4)cc3)c3ncn(Cc4ccc(C(F)(F)F)cc4)c3n2)cc1	-1	9	0	12*	0	-7
CC1CCC(Nc2nc3ccccc3c3nc(-c4cccnc4)nn23)CC1 (stereo not drawn)	-1	-2	0	8.1*	1	10
Cc1ccccc1-c1ccc(N2CCN(C(=O)C3CCN(S(C)(=O)=O)CC3)CC2)nn1	-10	-18	0	1	.	.
CCOC(=O)C1=C(C)N=c2s/c(=C\c3ccc(C(C)C)cc3)c(=O)n2C1c1ccc(OC)cc1 (stereo not drawn)	-2	-8	0	7.0*	0	-2
C=CCNC(=O)c1cc(I)ccc1NC(=O)c1ccc(F)cc1	20	7	0	11*	1	-5
Cc1cc(NC(=O)Cn2c(-c3ccccn3)nc3ccccc32)no1	-7	-2	0	0	.	.
COc1ccc(S(=O)(=O)Nc2ccc3oc4c(c3c2)CCCC4)cc1[N+](=O)[O-]	-4	10	0	6.4*	0	1
CCC1=[N+](CC(=O)c2ccc(OC)cc2)CCn2c(C)ccc21	2	-8	1	3	.	.
CCN1CCN(S(=O)(=O)c2ccc3c(c2)SC(C)CN3C(C)=O)CC1 (stereo not drawn)	-3	6	0	6.1*	0	-2
CNC(=O)C(=O)NCCN1CCN(Cc2ccc(Br)cc2)CC1	-6	8	0	7.8*	-1	-5
O=S(=O)(NCC1CCCO1)c1ccc(-c2ccc(Cl)cc2)cc1 (stereo not drawn)	19	-1	0	7.4*	1	-1
Cc1nc(N2C(=O)C(O)=C(C(=O)c3cccs3)C2c2ccco2)sc1C (stereo not drawn)	10	4	1	-1	.	.
O=C(CCn1c(=O)oc2ccccc21)N1CCc2c(nc(N3CCCC3)[nH]c2=O)C1	10	6	0	5.1*	0	4
COc1ccc(CC(=O)NNC(=O)c2ccc(Cl)cc2)cc1OC	16	4	0	5.3*	0	11
O=C(c1ccc(CN2CCCC2)o1)N1CCCC(c2nc3ccccc3c(=O)[nH]2)C1 (stereo not drawn)	20	-6	1	-1	.	.
CCCC(Nc1ncnc2sccc12)c1ccccc1 (stereo not drawn)	-7	21	0	-1	.	.
Cn1c(=O)c2c(nc(NCCO)n2Cc2ccccc2F)n(C)c1=O	22	25	0	16*	-1	6
CCc1ccc(NC(=O)CSC2=C(C#N)C(c3ccc(C)o3)C3=C(CCCC3=O)N2)cc1 (stereo not drawn)	2	20	1	0	.	.
O=C(Nc1ccc(Cl)c(Cl)c1)C1C2C=CC3(O2)C1C(=O)N(CCCN1CCCCC1)C3C(=O)NC1CCCCC1 (stereo not drawn)	-2	3	0	0	.	.
Cc1c(-c2cnn(C)c2)ccc2cnc(Nc3ccc(-n4cnc(N5CCOCC5)n4)cc3)nc12	14	29	0	2	.	.
COc1ccc(C2C(C(C)=O)=C(C)N=c3s/c(=C/c4ccccc4)c(=O)n32)cc1 (stereo not drawn)	8	4	0	8.8*	-1	-5
O=C(Nc1cccc2ccccc12)N1CCN(c2ccc(F)cc2)CC1	-9	-1	0	11*	0	-5
O=C1c2ccccc2C(=O)c2cc(NC(=O)c3coc4ccccc34)ccc21	-17	-20	0	0	.	.

Compound activity (PubChem BioAssay)
